Results filed as inconclusive are left out. The source made the active and inactive calls. Unless noted, calls come from the whole dose curve; as a rule, active = well fitted curve in the direction sought with a large enough effect; inconclusive = small, poorly fitted or top-dose-only effect, or another doubt; inactive = no such curve, though single readings can be large; an effect the other way counts as inactive or inconclusive.
How the values were obtained:
[1] = Cell Viability - N2a (AID 540); conditions: N2a mouse neuroblastoma cell viability; activity change, negative = cytotoxicity: at 92.2 µM (top of the series);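 note: cells exposed to compound for 40 h at 37 °C; plate controls were DMSO alone for no effect and tamoxifen control for full effect; nearly all actives have a fitted effect of over 45% in size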
In short: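 Luminescent ATP signal (CellTiter-Glo, 20 min at room temperature) served as the viability read-out after N2a cells were treated with compounds for 40 hours at 37 °C. Concentration-response data were fitted to the Hill equation for AC50.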

[2] = Cell Viability - HUV-EC-C (AID 542); note: % is set by controls: 0 for no effect and ±100 for the full control effect; nearly all actives have a fitted effect of over 35% in size
In short: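 qHTS cytotoxicity: HUV-EC-C, 1000 cells/well, 5 hr settle, compound 40 hr 37 °C, CellTiter-Glo, luminescence. AC50 via Hill equation.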

[3] = Cell Viability - H-4-II-E (AID 543); note: % is set by controls: 0 for no effect and ±100 for the full control effect; nearly all actives have a fitted effect of over 35% in size
In short: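 Luminescent ATP signal (CellTiter-Glo) served as the viability read-out, with cytotoxicity seen as a concentration-dependent ATP drop. Cells were treated for 40 hours in complete medium. AC50 values derive from Hill-equation modelling.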

[4] = Cell Viability - Renal Proximal Tubule (AID 545); conditions: renal proximal tubule cells viability, primary cells of rat origin; activity change, negative = cytotoxicity: at 91.7 µM (top of the series); note: nearly all actives have a fitted effect of over 40% in size
In short: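 Viability taken as intracellular ATP (CellTiter-Glo luminescence) after 40 hr, 37 °C compound treatment of primary proximal tubule cells from rat kidney, 1000 cells/well; Hill-equation fits of qHTS concentration-response data gave AC50.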

[5] = Cell Viability - Mesenchymal (AID 546); conditions: mesenchymal cells viability, qHTS; activity change, negative = cytotoxicity: at 91.7 µM (top of the series);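 note: cells exposed to compound for 40 hours before reading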
In short: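 Human kidney mesenchymal cells from normal renal glomeruli, 1000 cells/well, rested 5 hr at 37 °C, then treated 40 hr at 37 °C in complete medium. Cellular ATP read by CellTiter-Glo luminescence; AC50 from Hill-equation fits.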

[6] = Cellular Toxicity (caspase-3) HepG2 (AID 654);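 note: cells exposed to compound for 16 hours before reading; 0% = DMSO alone and 100% = caspase signal from 100 µM tamoxifen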
In short: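 Cells plated 5 hr at 37 °C, compound added, incubated 16 hr at 37 °C. Caspase-Glo 3/7 reagent followed, 20 min at room temperature, then luminescence read. Activation scored as signal increase; AC50 from Hill fit.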

[7] = Cellular Toxicity (caspase-3) Jurkat (AID 655);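 note: cells exposed to compound for 16 h at 37 °C before reading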
In short: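 Luminescent Caspase-Glo 3/7 read-out (20 min, room temperature) after 16 h compound treatment at 37 C of 5000 Jurkat cells per well. AC50 derived by Hill-equation fitting, scaled between DMSO basal and 100 uM tamoxifen stimulation.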

[8] = Cellular Toxicity (caspase-3) HUV-EC-C (AID 656)
In short: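 Luminescent Caspase-Glo 3/7 readout after 16 h, 37 °C compound exposure of HUV-EC-C endothelial cells, 1000 per well, complete medium. AC50 derived by Hill fitting, with DMSO as baseline and 100 uM tamoxifen as full activation.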

[9] = Cellular Toxicity (caspase-3) SHSY5Y (AID 657)
In short: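 Luminescent Caspase-Glo 3/7 read-out, 1 hr room temperature, follows 16 hours of compound treatment of SH-SY5Y cells at 37 °C. Normalization: DMSO basal, 10 uM staurosporine as 100%; AC50 values from Hill-equation concentration-response fits.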

[10] = Cellular Toxicity (caspase-3) BJ (AID 658);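 note: 0% = DMSO basal and 100% = 10 µM staurosporine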
In short: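 BJ human foreskin fibroblasts, 1000 cells/well, treated 16 hours at 37 °C in complete medium; caspase 3/7 activity by Caspase-Glo luminescence after 1 hr at room temperature. Normalized to DMSO and 10 uM staurosporine; AC50 from Hill fits.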

[11] = Cellular Toxicity (caspase-3) MRC-5 (AID 659);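 note: 0% = DMSO basal and 100% = 10 µM staurosporine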
In short: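 MRC-5 human normal lung fibroblasts, 1500 cells/well, treated 16 h at 37 °C in complete medium. Caspase 3/7 measured by Caspase-Glo luminescence after 1 h at room temperature. Normalized to DMSO and 10 uM staurosporine; AC50 from Hill fit.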

[12] = Cellular Toxicity (caspase-3) Mesangial (AID 660); conditions: Potency: caspase-3 activation;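 note: combined caspase 3 and 7 activity read by Caspase-Glo luminescence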
In short: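 Mesangial cells, 1000/well, 5 h settle at 37 °C; compound 16 h, 37 °C; Caspase-Glo 3/7 reagent 20 min RT; luminescence. Norm.: DMSO = 0%, tamoxifen 100 uM = 100%. AC50, Hill fit.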

[13] = Cellular Toxicity (caspase-3) SK-N-SH (AID 661);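 note: 0% = DMSO basal and 100% = 10 µM staurosporine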
In short: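 Human neuroblastoma SK-N-SH, 1500 cells/well, 5 hr pre-incubation, then compound 16 hr, 37 °C. Caspase-Glo 3/7 reagent, 1 hr RT, luminescence. Norm. to DMSO/10 uM staurosporine; Hill-fit AC50.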

[14] = Cellular Toxicity (caspase-3) H-4-II-E (AID 663); conditions: H-4-II-E rat hepatoma, scaled: DMSO 0%, 100 µM tamoxifen 100%; at 92.2 µM (top of the series);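 note: cells exposed to compound for 16 hr before readout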
In short: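 Rat hepatoma H-4-II-E cells (1500/well) plated 5 hr, then exposed to compound titrations for 16 hr at 37 °C. Caspase-Glo 3/7 luminescence read after 20 min at RT; data normalized to DMSO and 100 uM tamoxifen, AC50 from Hill fits.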

[15] = Cellular Toxicity (caspase-3) Hek293 (AID 664); conditions: HEK293 caspase-3 activation, DMSO = 0%, 100 µM tamoxifen = 100%; at 92.2 µM (top of the series);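 note: cells exposed to compound for 16 h at 37 °C before readout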
In short: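 Cells plated, 5 hr at 37 °C; compounds added; 16 hr at 37 °C; Caspase-Glo 3/7 reagent, 20 min RT; luminescence read. Activation expressed relative to DMSO and 100 uM tamoxifen, AC50 by Hill model.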

[16] = molecular target: Mitogen-activated protein kinase 10 (Mus musculus) (UniProt Q61831); test: JNK3 AlphaScreen Assay (AID 530; active = well fitted curve in either direction with a large enough effect, not every such curve was filed as active;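 note: kinase came from lysate of stimulated human HepG2 cells; signal reports phosphorylation of biotinylated GST-cJun 1-79 at Ser73 with 10 µM ATP; % is set by controls: 0 for no effect and ±100 for the full control effect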)
In short: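 Pre-activated (IL-1β/TNFα) JNK3 in HepG2 lysates phosphorylates biotin-GST-cJun(1-79), 10 uM ATP; anti-phospho-cJun(Ser73) AlphaScreen read at room temperature, pH 7.6 Tris buffer. Compounds pre-incubated 15 min as titrations.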

[17] = molecular target: Glucocorticoid receptor (Homo sapiens) (UniProt P04150); test: GR-GFP Redistribution (AID 450;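 active = compounds whose dose series gives a full or clear partial fitted curve of increased nuclear translocation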; note: potency is the fitted concentration of half-maximal effect); conditions: U2OS GR-GFP nuclear translocation, laser cytometry, 2 h
Chain of Glucocorticoid receptor (Homo sapiens) (P04150 whole entry, looked up): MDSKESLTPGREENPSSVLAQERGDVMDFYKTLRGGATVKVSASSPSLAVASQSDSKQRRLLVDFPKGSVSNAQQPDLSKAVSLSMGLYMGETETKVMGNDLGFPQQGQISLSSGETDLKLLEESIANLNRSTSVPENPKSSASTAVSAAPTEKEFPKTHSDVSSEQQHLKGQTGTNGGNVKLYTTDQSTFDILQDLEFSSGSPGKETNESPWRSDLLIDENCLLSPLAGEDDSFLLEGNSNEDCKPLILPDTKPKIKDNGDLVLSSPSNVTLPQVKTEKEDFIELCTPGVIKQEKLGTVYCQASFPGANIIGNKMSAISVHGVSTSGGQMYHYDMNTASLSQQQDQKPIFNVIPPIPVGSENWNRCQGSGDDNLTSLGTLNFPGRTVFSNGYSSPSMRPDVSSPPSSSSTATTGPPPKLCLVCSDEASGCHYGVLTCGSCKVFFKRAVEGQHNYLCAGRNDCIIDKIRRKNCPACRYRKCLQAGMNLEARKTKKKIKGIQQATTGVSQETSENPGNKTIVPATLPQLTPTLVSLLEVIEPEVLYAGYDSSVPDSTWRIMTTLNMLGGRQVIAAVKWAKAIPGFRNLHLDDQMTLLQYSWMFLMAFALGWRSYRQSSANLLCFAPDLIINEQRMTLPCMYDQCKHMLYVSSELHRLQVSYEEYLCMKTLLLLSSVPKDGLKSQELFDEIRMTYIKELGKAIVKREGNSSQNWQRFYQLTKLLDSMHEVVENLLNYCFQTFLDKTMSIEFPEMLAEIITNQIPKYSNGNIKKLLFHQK

[18] = molecular target: 3',5'-cyclic-AMP phosphodiesterase 4B (Homo sapiens) (UniProt Q07343); test: qHTS Assay for Inhibitors of PDE-IV (AID 607; active = well fitted activation curve with a large enough effect in the main read-out, with a control signal flat, not every such curve was filed as active; note: % of control where 0% means no effect)
Chain of 3',5'-cyclic-AMP phosphodiesterase 4B (Homo sapiens) (Q07343 whole entry, looked up): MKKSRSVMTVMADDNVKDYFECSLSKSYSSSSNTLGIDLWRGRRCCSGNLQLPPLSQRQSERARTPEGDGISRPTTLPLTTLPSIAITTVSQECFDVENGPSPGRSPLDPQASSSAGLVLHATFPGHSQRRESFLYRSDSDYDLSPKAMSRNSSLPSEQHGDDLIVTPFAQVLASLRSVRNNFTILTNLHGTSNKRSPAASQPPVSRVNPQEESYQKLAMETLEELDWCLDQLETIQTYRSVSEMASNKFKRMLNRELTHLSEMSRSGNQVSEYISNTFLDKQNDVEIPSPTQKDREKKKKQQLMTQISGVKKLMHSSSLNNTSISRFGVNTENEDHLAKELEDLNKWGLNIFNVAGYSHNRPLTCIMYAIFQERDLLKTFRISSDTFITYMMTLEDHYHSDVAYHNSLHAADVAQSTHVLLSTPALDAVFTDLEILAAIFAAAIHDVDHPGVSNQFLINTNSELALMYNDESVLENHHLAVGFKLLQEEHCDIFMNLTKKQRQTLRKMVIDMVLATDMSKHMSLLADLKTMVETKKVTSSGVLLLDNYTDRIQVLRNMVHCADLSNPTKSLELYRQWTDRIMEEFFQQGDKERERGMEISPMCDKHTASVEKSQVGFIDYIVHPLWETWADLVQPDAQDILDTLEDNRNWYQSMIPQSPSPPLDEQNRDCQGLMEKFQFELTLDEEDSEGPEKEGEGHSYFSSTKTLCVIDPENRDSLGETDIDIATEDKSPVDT
In short: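 Cell-based read-out of cAMP via a modified cyclic nucleotide-gated channel and membrane potential dye (535/590 nm) in HEK293 cells expressing PDE4 endogenously. Compounds tested up to 22.9 uM final; 100 uM RO 20-1724 reference.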

NCCO
inactive: Potency [1] | Potency [2] | Potency [3] | activity change, negative = cytotoxicity [4] -3.73% | Potency [5] | Potency [6] | Potency [7] | outcome [8] | outcome [9] | outcome [10] | outcome [11] | Potency [12] | Potency [13] | caspase-3 activation [14] -0.037% | caspase-3 activation [15] -4.95%

CNCC[C@H](Oc1ccc(C(F)(F)F)cc1)c1ccccc1
inactive: Potency [16]

CN1[C@@H]2CC[C@H]1CC(OC(c1ccccc1)c1ccccc1)C2 (some centres undefined)
inactive: Potency [17] > 46 µM | Potency [16] | outcome [18]
